Results on 20 compounds are retold here after PubChem BioAssay (NCATS).

The other results are listed elsewhere or left out. Results filed as inconclusive are left out. Calls of active or inactive are those of the source. Calls follow the shape of the dose curve; as a rule, active = well fitted inhibition curve with a large enough effect; inconclusive = small, poorly fitted or top-dose-only effect, or another doubt; inactive = no such curve, though single readings can be large or run the other way.
Potency is read from the fitted curve at half-maximal effect.

The target of this assay is DNA polymerase kappa (Homo sapiens) (UniProt Q9UBT6). In words: qHTS for Inhibitors of Polymerase Kappa: Confirmatory Assay for Cherry-picked Compounds (AID 720501). The settings on record: purified Pol-kappa, fluorescent strand-displacement substrate. The text has this: The processing and repair of DNA inter-strand crosslinks (ICL) in eukaryotic cells are extremely complex, potentially involving multiple DNA repair and damage tolerance pathways, including homologous recombination, nucleotide excision repair, translesion synthesis (TLS), and cell cycle checkpoints. […] A 1536-well format, fluorescence based, high-throughput screen (AID 588579) was developed in collaboration with the Oregon Health & Science University to screen for inhibitors of the Pol-kappa enzyme. This assay was used to validate the activity of the selected compounds from the primary screen against the human Pol-kappa. Inhibition is the desired outcome for this assay. NIH Chemical Genomics Center [NCGC] NIH Molecular Libraries Probe Centers Network [MLPCN] MLPCN Grant: MH094179 Assay Submitter (PI): Stephen Lloyd, Oregon Health & Science University
Chain of DNA polymerase kappa (Homo sapiens) (Q9UBT6 whole entry, looked up): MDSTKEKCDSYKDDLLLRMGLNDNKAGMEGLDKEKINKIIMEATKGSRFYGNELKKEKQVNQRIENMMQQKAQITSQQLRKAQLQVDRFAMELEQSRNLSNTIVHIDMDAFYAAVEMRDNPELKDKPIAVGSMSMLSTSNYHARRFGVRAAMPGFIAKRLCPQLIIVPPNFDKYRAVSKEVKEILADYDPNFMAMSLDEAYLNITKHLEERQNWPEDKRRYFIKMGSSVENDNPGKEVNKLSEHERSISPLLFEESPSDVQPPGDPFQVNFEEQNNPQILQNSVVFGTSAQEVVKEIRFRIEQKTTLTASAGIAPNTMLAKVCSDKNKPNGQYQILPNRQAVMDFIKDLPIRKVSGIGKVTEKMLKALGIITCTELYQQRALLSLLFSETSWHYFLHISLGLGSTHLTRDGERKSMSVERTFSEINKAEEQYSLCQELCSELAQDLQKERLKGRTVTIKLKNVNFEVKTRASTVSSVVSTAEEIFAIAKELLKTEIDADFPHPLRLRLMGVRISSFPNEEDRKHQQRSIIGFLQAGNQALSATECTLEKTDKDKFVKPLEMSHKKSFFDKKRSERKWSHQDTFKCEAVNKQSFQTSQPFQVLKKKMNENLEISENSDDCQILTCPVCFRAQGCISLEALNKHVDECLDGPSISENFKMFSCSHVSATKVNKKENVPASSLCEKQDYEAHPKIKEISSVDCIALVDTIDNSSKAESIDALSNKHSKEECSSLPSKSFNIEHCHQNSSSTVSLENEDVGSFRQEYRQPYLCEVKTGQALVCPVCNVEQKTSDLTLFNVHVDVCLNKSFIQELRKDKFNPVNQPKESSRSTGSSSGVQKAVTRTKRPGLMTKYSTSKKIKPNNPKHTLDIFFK
Three microliters of reagents (buffer in column 3 and 4 as negative control and 10 nM Pol-kappa in columns 1, 2, and 5-48) were dispensed into a 1536-well black solid-bottom plate. Compounds (23 nL) were transferred via Kalypsys pin tool equipped with 1536-pin array. The plates were then incubated for 15 min at room temperature, and 1 uL of substrate was added to start the reaction for a final concentration of 50 nM. The substrate was made by the annealing of unlabeled oligodeoxynucleotide primer (59-[…]-39) and TAMRA-labeled reporter strand (59-[…]-6-TAMRA-39) to oligodeoxynucleotide template labeled with BHQ-2 (59-BHQ-2-[…]-39) described in detail at the Yamanaka et.al. (PLOS, 2012) reference paper. The assay plates were initially read after 0 min and again after 10 min of kinetic reaction using the PerkinElmer Viewlux reader equipped with 525 nm excitation and 598 nm emission filters.
On to `Cc1ccc(-c2nn(-c3ccccc3)cc2/C=C2\SC(=S)N(CCCCCC(=O)O)C2=O)o1`, for which the Potency is 33.6 µM (active).

As for `O=C(O)C1CCN(c2ccc([N+](=O)[O-])cc2[N+](=O)[O-])CC1`, the Potency was 42.3 µM (active).

Turning to `Cc1ccc2cc(/C=N/Nc3ccc(C(=O)O)cc3)c(Cl)nc2c1`, the Potency was 26.7 µM (active).

`COc1cc(/C=C2/C(=O)NN(c3ccc(F)cc3)C2=O)cc([N+](=O)[O-])c1O`: the Potency was 37.7 µM (active).

In the case of `COc1ccccc1C(=O)N/C(=C/c1ccco1)C(=O)Nc1ccc(C(=O)O)cc1`, the Potency was 15 µM (active).

With `O=C(O)C(c1ccccc1)N1C(=O)/C(=C\c2ccc(-c3cccc(Cl)c3)o2)SC1=S` (stereo not given), the Potency was 29.9 µM (active).

Consider `CN(C)CCNC(=O)c1ccc(Cl)c2cc3ccccc3nc12`, for which the Potency was 21.2 µM (active).

As to `CCOc1ccccc1/C=c1\sc2nc(-c3ccco3)nn2c1=O`, the Potency was 47.4 µM (active).

`O=C1COc2c1ccc(O)c2O`: the Potency is 6.7 µM (active).

In the case of `O=C1NN(c2ccccc2)C(=O)/C1=C/c1ccc(-c2cccc(C(=O)O)c2)o1`, the Potency was 16.8 µM (active).

With `O=C(c1cc2c(s1)CCC2)N1CCN(c2ccccc2)CC1`, the Potency was 42.3 µM (active).

For `COCCNC(=O)Nc1ccc2nc(-c3ccco3)c(-c3ccco3)nc2c1`, the Potency was 3.77 µM (active).

In the case of `CCc1nc2cccnc2n1-c1ccc(C(=O)O)cc1`, the Potency was 18.9 µM (active).

Consider `COc1ccc(CNC(=O)c2nnn(CC(=O)Nc3cc(C)cc(C)c3)c2N)cc1`, for which the Potency is 47.4 µM (active).

`COc1ccc2[nH]c3c(C)c4cc[n+](C)cc4c(C)c3c2c1`: the Potency is 1.34 µM (active).

On to `NC(CSC(c1ccccc1)(c1ccccc1)c1ccc(-c2ccccc2)cc1)C(=O)O` (stereo not given), for which the Potency is 67 µM (active).

Turning to `Cc1ccc(-c2nc(SCc3ccc(Br)cc3)n3[nH]c(=O)cc3n2)cc1`, the Potency is 16.8 µM (active).

As to `CCOc1cccc2c1N[C@@H](c1ccc(C(=O)O)cc1)[C@H]1CC=C[C@@H]21`, the Potency is 2.38 µM (active).

With `O=C(O)c1ccc(NS(=O)(=O)c2ccc3c(c2)C(=O)c2cc(S(=O)(=O)Nc4ccc(C(=O)O)cc4)ccc2-3)cc1`, the Potency is 16.8 µM (active).

Consider `Cc1cc(/C=C2\SC(=O)N(C)C2=O)c(C)n1-c1cccc(C(=O)O)c1`, for which the Potency was 9.47 µM (active).
